MITF inh: inhibitors of human MITF. inhibition, % at 2.6 µM. actives 0.91% (n = 650,000). AlphaScreen MITF homodimerization, bead proximity signal. O75030. AID 1259374; in the data active = inhibition above about 50%;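 also: 0% = vehicle wells with protein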
Target sequence (O75030 whole entry, looked up): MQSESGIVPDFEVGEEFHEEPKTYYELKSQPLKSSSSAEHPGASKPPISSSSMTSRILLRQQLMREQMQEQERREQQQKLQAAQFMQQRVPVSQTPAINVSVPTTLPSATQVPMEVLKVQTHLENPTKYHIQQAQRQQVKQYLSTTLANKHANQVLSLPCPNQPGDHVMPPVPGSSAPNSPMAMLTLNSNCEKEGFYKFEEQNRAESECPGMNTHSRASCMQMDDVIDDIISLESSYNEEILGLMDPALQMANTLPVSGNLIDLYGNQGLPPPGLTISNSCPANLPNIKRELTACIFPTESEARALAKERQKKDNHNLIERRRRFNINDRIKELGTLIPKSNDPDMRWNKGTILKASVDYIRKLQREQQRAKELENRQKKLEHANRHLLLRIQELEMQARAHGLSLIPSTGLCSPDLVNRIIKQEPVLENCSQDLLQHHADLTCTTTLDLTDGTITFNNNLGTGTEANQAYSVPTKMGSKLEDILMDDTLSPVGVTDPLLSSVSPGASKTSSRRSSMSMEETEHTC
GPR151 activ: human GPR151 activation. Q8TDV0. PathHunter beta-arrestin GPR151 cells, luminescence. activation, % at 11.2 µM. actives 1% (n = 650,000). AID 1508602; in the data active = activation above about 4.9%;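 also: 0% = median of compound wells and 100% = cells with positive control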
TEAD-YAP block: TEAD-YAP interaction inhibition; HEK-TIYL cells, TEAD-Gal4/YAP UAS-luciferase luminescence; inhibition, % at 9.12 µM; actives 1.4% (n = 640,000); in the data active = inhibition above about 32%;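 also: 0% = median of test compound wells and 100% = reference inhibitor wells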
FBW7 act: activators of human E3 ligase FBW7. actives 0.13% (n = 650,000). AlphaScreen FBW7–phospho-cyclin E peptide binding, activator screen. normalized activity (activation), % at 26.1 µM; in the data active = normalized activity above about 1.9%;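 also: purified mutant Fbw7 with reduced substrate affinity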
MITF confirm: human MITF inhibition, confirmation; inhibition, % at 2.6 µM; AID 1259372; shares compounds with MITF inh; actives 16% (n = 4,700); AlphaScreen MITF homodimerization, biotin/His-MITF beads;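 active = inhibition above a cutoff derived from the DMSO control wells, cut at about 28% in these data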;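 also: 0% = MITF dimer wells with DMSO only; inhibitors lower the bead chemiluminescence by keeping MITF from dimerizing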
AS interf DR: optically interferes with AlphaScreen signal in dose response; IC50, µM; AlphaScreen optical interference counterscreen, cell-free; shares compounds with MITF inh; actives 6% (n = 480); AID 1259373; call rule not given here
AS interf ctr: optically interferes with AlphaScreen signal; shares compounds with MITF inh; LysRS AlphaScreen counterscreen, signal interference, triplicate; inhibition, % at 2.6 µM; actives 7.6% (n = 4,700); AID 1259376;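 active = inhibition above a cutoff derived from the DMSO control wells, cut at about 30% in these data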
Active calls of the source: *; / = no result shown. Shown are actives, neighbours in structure and some others; about 3.5% of the full set was active somewhere.

SMILES	MITF inh	GPR151 activ	TEAD-YAP block	FBW7 act	MITF confirm	AS interf ctr	others
CCOC(=O)c1c(NC(=O)c2cc(-c3ccccc3C)nc3ccccc23)sc2c1CCCCCC2	69*	-1	2	0	7	6
O=C1N[C@H](Cc2ccccc2)C(=O)N2CCN(C(=O)NC3CCCCC3)C[C@H]12	74*	-1	3	-1	71*	-9	AS interf DR=>6.5
Cc1ccccc1CN1CCN(C2CCCCCC2)CC1	69*	0	2	0	-8	2
CC1CC(C)CN(C2CCN(Cc3ccccc3[N+](=O)[O-])CC2)C1 (stereo not given)	58*	-1	-5	0	0	3
CCOc1ccc(S(=O)(=O)Nc2ccccc2CC)cc1	11	2	16	0	/	/
O=C(N/N=C/c1ccc(O)cc1)c1cc(-c2ccc(Br)cc2)n[nH]1	8	0	19	0	/	/
COC(=O)C1=C(C)NC(=O)NC1c1cc(Br)ccc1OC (stereo not given)	5	-1	6	0	/	/
O=C(CN1CCN(C(=O)NCc2ccc(Cl)cc2)CC1)c1cccs1	59*	-2	4	1	8	19
CCOC(=O)C1CCCN(c2c(N3CCN(c4cccc(Cl)c4)CC3)c(=O)c2=O)C1 (stereo not given)	-7	1	8	0	/	/
Cc1ccc(OCCN2CC(C)OC(C)C2)c([N+](=O)[O-])c1 (stereo not given)	76*	-2	-1	0	16	-5
CCC(C)c1ccc(OCCN2CCN(CC)CC2)cc1 (stereo not given)	56*	1	3	0	8	11
N#C/C(=C\c1nn(-c2ccccc2)c(N)c1C#N)c1ccco1	59*	0	-57	0	83*	-6	AS interf DR=>6.5
Oc1ccc(Cn2ccnc2)c2cccnc12	109*	-1	14	0	112*	100*
CNS(=O)(=O)c1cc(O)c2c(S(=O)(=O)O)cc(S(=O)(=O)NC)cc2c1	12	-1	-5	0	/	/
O=C(NC1CCN(Cc2ccccc2)CC1)c1ccc2nc(-c3cccs3)sc2c1	52*	1	-1	0	60*	1	AS interf DR=>6.4
O=C1c2ccccc2S(=O)(=O)NN1CCOc1ccc(Br)cc1	3	-1	-15	0	/	/
COc1ccc(CCNc2nc(-c3ccc(C(=O)NC4CC4)cc3)nc3c2ncn3Cc2ccc(C(F)(F)F)cc2)cc1	19	1	-12	0	/	/
CC(C)(C)c1csc(CN2CCN(CC(=O)N3CCOCC3)CC2)n1	54*	-1	-3	0	0	4
Cc1nnc(N/N=C/c2ccc(Br)cc2)[nH]c1=O	9	1	6	1	/	/
COc1cc(OC)nc(CSCCNC(=O)CCl)n1	-1	1	10	0	/	/
CC(C)(C)C(=O)N1CCC(c2nc3c(nnn3Cc3ccccc3)c(=O)[nH]2)CC1	71*	-1	4	0	9	11
S=c1[nH]nc(-c2ccccc2)n1-c1ccccc1	7	0	8	0	/	/
Cn1ccnc1N1CCN(C(=O)COc2ccc3ccccc3c2)CC1	0	1	6	0	/	/
O=C(O)c1cccc2[nH]c(C(F)(F)F)nc12	16	1	12	0	/	/
CN1C(=O)/C(=C2\SC(N3CCOCC3)=NC2=O)c2ccccc21	16	-2	-8	1	/	/
SMILES	MITF inh	GPR151 activ	TEAD-YAP block	FBW7 act	MITF confirm	AS interf ctr	others
O=C(CNC1CCCCCC1)Nc1ccc(CN2CCCCC2)cc1	67*	0	5	0	8	15
COc1ccc(Br)cc1CN1CCCC(C(=O)N2CCCCC2)C1 (stereo not given)	84*	0	6	0	9	19
CCN(CC)CCN1CCN(c2ccnc3c(-c4ccco4)cnn23)CC1	55*	2	-15	-2	8	13
COc1cccc(OC)c1C(=O)N1CCN(Cc2ccncc2)CC1	75*	1	2	0	-12	-5
CN(C)CCCN(CCCN(C)C)Cc1ccc(Cl)cc1	37	0	-8	0	/	/
COc1ccc(S(=O)(=O)N2CCN(Cc3ccccc3[N+](=O)[O-])CC2)cc1	51*	0	-2	0	36*	8
CSc1ncc(Cl)c(C(=O)N2CCN(C)CC2)n1	-13	0	4	0	/	/
O=C(COc1ccc([N+](=O)[O-])cc1)Nc1cc(C(F)(F)F)ccc1N1CCOCC1	-14	1	-12	0	/	/
Cc1cc(NC(=O)c2ccc(Br)cc2)ccc1O	75*	0	80*	0	17	14
COc1ccc(S(=O)(=O)N(C)CC(=O)/C=C2/N(C)c3ccccc3C2(C)C)cc1	7	1	10	0	/	/
CC1=C(C#N)C(c2cc3c(cc2[N+](=O)[O-])OCO3)C2=C(CCCC2=O)N1 (stereo not given)	60*	-1	11	0	80*	-27	AS interf DR=>6.5
CCc1cc2c(NCc3ccccc3)ncnc2s1	-21	2	17	0	/	/
COC(=O)c1ccccc1NC(=O)COc1cc(C)ccc1C(C)(C)C	5	-1	9	0	/	/
CC(CCc1ccccc1)NC(=O)c1cnccn1 (stereo not given)	-2	-1	-43	0	/	/
CSc1nnc(CN2CCSCC2)n1C	64*	-1	4	0	-3	-5
Cc1ccc(OCCOCCN2CCN(C)CC2)c(C(C)(C)C)c1	56*	0	8	0	6	17
O=[N+]([O-])c1ccc(OCCCNCCO)cc1	-20	1	-2	0	/	/
Cc1cc(=O)n(C)c(=O)n1CCCCNCCO	72*	0	4	0	-5	-4
CCc1ccc(OCC(=O)N2CCN(c3ccccc3OC)CC2)cc1	-21	0	10	0	/	/
Cc1ccc(OCCCCN2CCNCC2)c([N+](=O)[O-])c1	80*	0	0	-1	-18	2
CN1CCN(C(=O)C2CCCN(S(=O)(=O)N3CCCCC3)C2)CC1 (stereo not given)	65*	-1	-7	0	-2	0
Oc1ccc(Cn2cnc3ccccc32)c2cccnc12	95*	0	51*	-2	96*	101*
CC(=O)c1ccc(N2CCN(Cc3ccccc3[N+](=O)[O-])CC2)cc1	51*	0	-12	0	1	2
CCCS(=O)(=O)N1CCN(Cc2ccncc2)CC1	62*	-1	0	0	9	9
